# Sm TGR block = qHTS Assay for the Inhibitors of Schistosoma Mansoni Peroxiredoxins; Schistosoma mansoni thioredoxin glutathione reductase (TGR), Q962Y6; purified TGR, DTNB reduction, TNB absorbance 405 nm; Potency, µM (series often up to 114 µM), for inactives: at the top dose activity change, negative = inhibition, most hits filed as inhibitors; actives 3% (n = 360,000); AID 485364, 2010; active = well fitted inhibition curve with a large enough effect; inconclusive = small, poorly fitted or top-dose-only effect; inactive = no such curve, though single readings can be large or run the other way; note: potency is the fitted concentration of half-maximal effect; % is set by controls: 0 for no effect and ±100 for the full control effect; nearly all actives have a fitted effect of over 60% in size
#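 First, TGR (20 nM dispensed) and NADPH were mixed with compound. Second, a 15 min room-temperature incubation followed. Third, further NADPH and then DTNB were added to start the reaction. Finally, TNB absorbance was monitored kinetically.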
# Cycloheximide cs = Cycloheximide Counterscreen for Small Molecule Inhibitors of Shiga Toxin | cell reporter, cycloheximide protein synthesis inhibition counterscreen | actives 12% (n = 300,000) | max response, % | AID 2314, 2010; in the data active = max response mostly above about 13%, no sharp cut-off; inactive = mostly below about 14%; note: read at 38.3 µM for the half of the compounds with a filed dose; 0% is about no effect
# FMDV antiviral = High Throughput Screening for Foot and Mouth Disease Virus Antivirals; FMDV antiviral cell-based qHTS; actives 1.2% (n = 410,000); Potency, µM (highest dose often 57.9 µM), inactives show top-dose activity change, negative = inhibition, actives largely listed as inhibitors; AID 1159524, 2015; calls by dose curve; tested in HEK293T cells; note: read-out not given here; potency is the fitted concentration of half-maximal effect; % is set by controls: 0 for no effect and ±100 for the full control effect; nearly all actives have a fitted effect of over 45% in size
# Shiga inhibitor = A qHTS for Small Molecule Inhibitors of Shiga Toxin; Vero cells, Shiga toxin protein synthesis inhibition reporter; inhibition, % at 38.7 µM; actives 9.2% (n = 290,000); AID 2315, 2010; in the data active = inhibition mostly above about 28%, no sharp cut-off; inactive = mostly below about 43%; note: 0% is about no effect
# Active calls of the source: *; ? = inconclusive; · = not tested or not shown. In the library only some 12% were active in any assay of this set; here they are far more common.
SMILES,Sm TGR block,Cycloheximide cs,FMDV antiviral,Shiga inhibitor
Cc1cc(N2CCOCC2)n2ncc(-c3ccccc3Cl)c2n1,12%,41*,30%,88*
Cc1ccc(NC(=O)Nc2cccc([N+](=O)[O-])c2)nc1,0%,20*,38%,85*
OC1(c2ccccn2)COc2ccccc2O1 (configuration not stated),-28%,24*,39%,32
COc1ccc(CCNC(=O)CSc2cc(=O)n(C)c3ccccc23)cc1OC,-4%,·,-25%,·
CCN(c1ccccc1)S(=O)(=O)c1ccc(NC(=O)c2cc(=O)c3c(C)cc(C)cc3o2)cc1,4%,·,-3%,·
CCOC(=O)c1sc(-c2ccc(Br)cc2)cc1N,-24%,54*,76%,114*
CCOC(=O)c1sc(NC(=O)C(OC(C)=O)c2ccccc2)nc1C (configuration not stated),5%,25*,8%,39*
Cc1cnc(NC(=O)CC2CCCC2)s1,3%,49*,29%,105*
CCN(CC)CCNC(=O)c1cnn(-c2ncc3c(n2)-c2ccc(OC)cc2CC3)c1C,·,·,-18%,·
O=C(N/N=C/c1ccc(OCc2ccccc2)cc1)c1ccco1,-10%,36*,16%,55*
CC(=O)Nc1cc2c(s1)c1cnn(Cc3ccccc3F)c(=O)c1n2C,2%,·,·,·
COC(=O)[C@@H]1CCCN1Cc1ccc2c(c1)CN(Cc1coc3ccc(C)cc3c1=O)CCO2,·,·,-9%,·
CCOC(=O)c1ccccc1OCc1cc(/C=N/NC(=O)c2cccnc2)ccc1OC,4%,1,?,20
COc1ccc(NC(=O)Nc2nnc(N(CC(C)C)CC(C)C)s2)c(OC)c1,1%,·,-20%,·
COCc1cc(C)nc2c1C(=O)NC(c1ccc(Br)cc1)N2Cc1ccccc1 (configuration not stated),-3%,·,-17%,·
COc1ccc(-c2cc(C3CCN(CC(O)C(F)(F)F)CC3)[nH]n2)cc1 (configuration not stated),-3%,-3,-1%,-7
O=C(NC(=S)NNC(=O)c1cccs1)c1ccccc1,50µM*,11*,9%,33
O=C(CC(=O)c1c(F)cccc1Cl)c1ccccc1O,-19%,55*,-6%,52*
Cc1nn(-c2ccccc2)c(C)c1/C=N/NC(=O)c1cc(-c2ccc(Cl)s2)[nH]n1,19%,-4,4µM*,3
Cc1onc(-c2ccc3c(c2)OCO3)c1-c1ccc2[nH]ccc2c1,-25%,3,?,22*
CCOC(=O)C(C)n1cnc2c(oc3ccccc32)c1=O (configuration not stated),0%,27,27%,45
CCCOc1ccc(-c2nnn(CC(=O)N3CCCCC3)n2)cc1,-3%,13,19%,28
Cc1ccc(-c2nn3c(C)nnc3c3ccccc23)cc1S(=O)(=O)NCCO,5%,-1,85%,6
Cc1nc(N)sc1-c1csc(Nc2cc(N(C)C)ccc2Cl)n1,·,·,-9%,·
Cc1cccc(-n2c(C)cc(C(=O)NC3CCCCC3)c2C)c1,1%,94*,-8%,85*
SMILES,Sm TGR block,Cycloheximide cs,FMDV antiviral,Shiga inhibitor
Cc1ccc(CNC(=O)Cn2c(=O)n(-c3ccc(Cl)cc3)c(=O)c3c(C)c(C)sc32)cc1,-7%,·,-13%,·
CCCCc1ccc(NC(=O)COCC)cc1,10%,50*,69%,44*
COc1ccc(OC)c(NC(=O)CSC2=Nc3ccccc3C3=NC(CCC(=O)NCc4ccccc4)C(=O)N23)c1 (configuration not stated),1%,·,-7%,·
Cc1sc2c(c1C)c(=O)n(Cc1ccccc1)c(=O)n2CC(=O)Nc1cccc(Cl)c1,4%,·,-15%,·
CN(C(=O)c1ccc2c(c1)N(Cc1ccccc1F)C(=O)c1ccccc1S2(=O)=O)C1CCCCC1,0%,·,5%,·
Cn1c(=NC(=O)c2ccccc2[N+](=O)[O-])sc2cc(S(C)(=O)=O)ccc21,2%,64*,32%,50*
O=C(Nc1ccccc1N1CCN(C(=O)c2ccc(Cl)cc2)CC1)c1ccc([N+](=O)[O-])o1,-24%,10,-20%,4
CC(=O)Nc1c2c(nn1-c1ccccc1C)CS(=O)C2 (configuration not stated),50µM*,-5,-13%,-5
N#CC(=C=[N-])c1nc2ccccc2nc1-[n+]1cccc(NC(=O)c2cccs2)c1,40µM*,-2,-11%,-23
Cc1oc2c(C)c3oc(=O)c(CC(=O)N4CCCCC4)c(C)c3cc2c1C,-6%,·,11%,·
CC(=O)NCc1ccc(C(=O)CSc2nnc(-c3ccncc3)n2Cc2ccccc2)o1,35µM*,0,2%,13
Cn1c(Nc2ccccc2)nc2ccccc21,3%,25*,24%,52
COc1ccc2c(c1)c1c(c(=O)n(-c3ccccc3C)c(=O)n1CC(=O)N1CCCC1)n2C,-4%,·,-4%,·
CCCC(=O)Nc1sc2c(c1C(=O)OC)C(C(=O)OC)CC2 (configuration not stated),-6%,6,-5%,-7
COc1ccccc1-c1c(C#N)c(N)nc2c1CCc1ccccc1-2,-6%,6,32µM*,4
Cc1ccc(C(=O)Nc2ccc3oc(-c4ccccc4C)nc3c2)cc1,1%,·,0%,·
COc1ccc(/C=N/N2CCN(C)CC2)c(OC)c1OC,50µM*,5,18%,10
O=C(NC(c1ccc(F)cc1)c1ccc2ccccc2n1)C1CCN(Cc2ccc(Oc3ccccc3)cc2)CC1 (configuration not stated),·,·,-14%,·
Cc1cc(C)cc(NS(=O)(=O)c2ccc3[nH]cc(C(=O)NCc4ccco4)c(=O)c3c2)c1,40µM*,-1,1%,-8
C=CCSc1n[nH]c(-c2ccccc2)n1,7%,30*,22%,51*
N/C(Cc1ccc([N+](=O)[O-])cc1)=N\OC(=O)c1ccccc1Br,-3%,-2,?,18
Cc1cc(C)c2c(=O)cc(C(=O)Nc3ccc(S(=O)(=O)Nc4onc(C)c4C)cc3)oc2c1,-7%,·,-13%,·
CN(CCCC1CCCC1)C(=O)CC1C(=O)NCCN1Cc1cccc(F)c1F (configuration not stated),28µM*,-5,-26%,-4
CC1(C(=O)N2CCN(Cc3ccccc3Cl)CC2)CC1(Cl)Cl (configuration not stated),51%,20*,25%,120*
CC(C)(C)OC(=O)n1cc(/C=N/NC(=O)c2ccco2)c2ccccc21,-26%,37*,-6%,68*
SMILES,Sm TGR block,Cycloheximide cs,FMDV antiviral,Shiga inhibitor
O=C(OCC(=O)N1CCc2ccccc2C1)c1cccnc1Cl,3%,36*,84%,114*
O=C(NCc1cccnc1)c1nn(-c2ccccc2F)nc1CO,-4%,·,-5%,·
CCOC(=O)/C(C#N)=C/C1=C(N2CCCC2)CC(C)(C)OC1,-15%,-2,-8%,-7
COc1ccc(Nc2nc(N)nc(COc3ccc(OC)cc3)n2)cc1,13%,-2,18%,1
COc1ccc(C2=Nn3c(nnc3-c3cc(OC)ccc3OC)SC2)cc1,·,-5,·,-8
O=C(Nc1ccccc1-c1ccccc1)c1ccc(=O)[nH]n1,63%,46*,52%,83*
CCC(=O)Nc1ccc(CC)cc1-c1nc2ccccc2n(Cc2ccccc2)c1=O,-4%,·,12%,·
CC(C)[C@@H]1CC[C@@H](C)CC1=O,·,·,-6%,·
Cc1ccc(S(=O)(=O)Nc2c(C)nn(C)c2C)cc1,50%,-4,·,-16
CCOc1ccc(CCNc2ncnc3onc(-c4ccc(Cl)cc4)c23)cc1,7%,·,?,·
